Results on 40 compounds are retold here after PubChem BioAssay (NCATS).

Results filed as inconclusive are left out. Activity calls are given as the source filed them. Calls come from the whole dose curve; as a rule, active = well fitted inhibition curve with a large enough effect; inconclusive = small, poorly fitted or top-dose-only effect; inactive = no such curve, though single readings can be large or run the other way.
Potency is the fitted concentration of half-maximal effect.

The assay is described as follows: BET inhibitor-based combinations targeting novel dependencies in MECOM-rearranged (r) AML: HNT-34 cell line (AID 2202234). Note: nearly all actives have a fitted effect of over 35% in size. The conditions noted are these: HNT-34 AML viability, CellTiter-Glo luminescence, 48 h; series mostly up to 46 µM. The source says: Ecotropic viral insertion site 1 (EVI1) is located on chromosome 3q26.2 as part of the MECOM (MDS and EVI1 complex) locus. Under normal hematopoiesis, EVI1 is a regulator of hematopoietic stem cell maintenance and self-renewal and EVI1 levels decrease as the cells differentiate. In approximately 5-10% of de novo acute myeloid leukemia (AML) EVI1 is aberrantly expressed, including Chromosomal inv(3)(q21;q26.2) or t(3;3)(q21;q26.2) alterations (MECOM-r) that account for about 50% of AML with EVI1 overexpression 31. AMLs with high levels of EVI1 have a poor prognosis and an overall survival time averaging between 10-14 months. EVI1 overexpression confers resistance in leukemia cells, highlighting the need to develop new targeted therapies for EVI1 overexpressing AMLs. Here, we performed an unbiased chemical drug screening by evaluating the single agent activity of a collection of 2,480 oncology-focused, approved and investigational drugs (NCATS Mechanism Interrogation Plates, MIPE v5.0) against a panel of seven AML cell lines. These included four MECOM-r cell-lines (AML-191, AML-194, UCSD-AML1 and HNT-34) and three non-MECOM-r AMLs (MV4-11, OCI-AML3 and SET-2). Exploiting the mechanistic redundancy built in the library, we identified target-level sensitivities in MECOM-r AML cells and relative activity as compared to other AML subtypes.
A collection of 2480 mechanistically annotated dugs (MIPE v5.0) was used to screen four 3q26.2 rearranged AML cell lines and three non-3q26.2 rearranged AML cell lines. This library purposely exploits redundancy by including multiple inhibitors of key onco-targets, while simultaneously encompassing mechanistic diversity, targeting more than 800 distinct mechanisms of action. Briefly, cells were seeded in 5 uL of growth media using a Multidrop Combi dispenser into 1536 well white polystyrene tissue culture treated plates (Corning) at a density of 500cells/well. For each cell-line, for each of the 2480 drugs in MIPE v5.0 library, an 11-point dose curve was generated via a 1536 pin-tool. Plates were incubated for 48 hr at standard incubator conditions, covered by a stainless steel gasketed lid to prevent evaporation. Cell viability was determined by luminescence based, Cell Titer Glo assay (Promega). In detail, 3 uL of Cell Titer Glo were added to each well and plates were incubated at room temperature for 15 min with a stainless-steel lid in place. Luminescence readings were taken using a Viewlux (PerkinElmer) with a 2 s exposure time per plate. Compound dose-response curves were normalized to DMSO and empty well controls on each plate. Quantitative drug activity data from dose-response curves was determined utilizing area Under the Curve (AUC) and Z-transformed AUC (Z-AUC, a mean-centering transformation applied to each individual cell-line screened).
Background: In ATP-based viability assays light output follows the ATP content of the culture.
As for `O=C(NC[C@H](O)CO)c1ccncc1Nc1ccc(I)cc1F`, the Potency is 0.468 µM (active).

For the compound `Cc1ccc(NC(=O)c2ccc3c(c2)OCCO3)cc1NC(=O)c1ccc2nc(OCCN3CCCC3)ccc2c1`, the Potency is 0.0456 µM (active).

As to `C[C@@H](Oc1ccc2[nH]nc(/C=C/c3cnn(CCO)c3)c2c1)c1c(Cl)cncc1Cl`, the Potency was 0.662 µM (active).

`Cc1ccc(-c2ncn(-c3ccc(Nc4nccc(-c5cccc(N6CCOCC6)c5)n4)cc3)n2)cn1`: the Potency was 2.95 µM (active).

As for `CC(=O)c1cc2c(o1)C(=O)c1ccccc1C2=O`, the Potency was 2.35 µM (active).

As to `O=C(/C=C/c1ccc(Cl)cc1)N1CCC2(CC1)CN(Cc1ccc(Cl)c(Cl)c1)C(=O)O2`, the Potency is 26.3 µM (active).

On to `C[C@@H](O[C@H]1OCCN(Cc2n[nH]c(=O)[nH]2)[C@@H]1c1ccc(F)cc1)c1cc(C(F)(F)F)cc(C(F)(F)F)c1`, for which the Potency is 18.6 µM (active).

As to `COc1cc(C(C)C)c2c(c1)S(=O)(=O)N(COc1cc(=O)n3cccc(OCCN4CCCCC4)c3n1)C2=O`, the Potency is 20.9 µM (active).

With `CCS(=O)(=O)Nc1ccc2[nH]c(O)c(C(=Nc3ccc(CN4CCCCC4)cc3)c3ccccc3)c2c1`, the Potency was 0.148 µM (active).

On to `COC1CCC(N2C(=O)CNc3ncc(-c4ccc(C(C)(C)O)nc4)nc32)CC1` (stereo not given), for which the Potency was 2.35 µM (active).

For `N#Cc1ccnc(N2C(=O)CC[C@H]2C(=O)N(c2cncc(F)c2)C(C(=O)NC2CC(F)(F)C2)c2ccccc2Cl)c1` (stereo not given in full), the Potency result is “inactive”.

Take `N=C(N)c1ccc2nc(-c3cc(CC(=O)N[C@@H](CC(=O)O)C(=O)O)cc(-c4cc(S(N)(=O)=O)ccc4O)c3O)[nH]c2c1`: the Potency result was “inactive”.

With `CCc1cc(/C(C)=N/OCc2ccc(C3CCCCC3)c(C(F)(F)F)c2)ccc1CN1CC(C(=O)O)C1`, the Potency result is “inactive”.

With `C=CC(=O)Nc1cccc(Oc2nc(Nc3ccc(N4CCN(C)CC4)cc3)nc3ccsc23)c1`, the Potency was 8.33 µM (active).

With `CCCNC(=O)[C@H]1O[C@@H]1C(=O)N[C@H](C(=O)N1CCC[C@H]1C(=O)OC)C(C)CC` (stereo not given in full), the Potency is 23.5 µM (active).

Turning to `Cc1onc(-c2ccccc2)c1-c1ccc(S(N)(=O)=O)cc1`, the Potency entry is “inactive”.

As to `C=CCNc1c(O)cc2c(O)c1C[C@@H](C)C[C@H](OC)[C@H](O)[C@@H](C)/C=C(/C)[C@H](OC(N)=O)[C@@H](OC)/C=C\C=C(\C)C(=O)N2`, the Potency was 4.17 µM (active).

For `Cc1ncsc1-c1ccc([C@H](C)NC(=O)[C@@H]2C[C@@H](O)CN2C(=O)[C@@H](NC(=O)COCCCOCCNC(=O)C[C@@H]2N=C(c3ccc(Cl)cc3)c3c(sc(C)c3C)-n3c(C)nnc32)C(C)(C)C)cc1`, the Potency was 0.0295 µM (active).

Turning to `CC[C@@H](Oc1cccc(CN(CCCOc2ccc(OC)cc2)c2nc3ccccc3o2)c1)C(=O)O`, the Potency result was “inactive”.

As to `Cn1c(=O)c2c(ncn2CC2OCCO2)n(C)c1=O`, the Potency result is “inactive”.

`CC(C)C1CCC(C(=O)N[C@H](Cc2ccccc2)C(=O)O)CC1` (stereo not given in full): the Potency result was “inactive”.

Consider `CNCCN(C)Cc1cn[nH]c1-c1ccc(OC2CC(OCCC3CCOCC3)C2)cc1` (stereo not given), for which the Potency was 18.6 µM (active).

`O=C(O)CC(C(=O)O)n1c(O)c(C2=c3cc(Br)ccc3=NC2=O)sc1=S` (stereo not given): the Potency entry was “inactive”.

Regarding `COc1ccc2c(c1)[C@]1(C[C@H]1c1ccc3c(/C=C/c4ccc(CN5C[C@@H](C)O[C@@H](C)C5)cc4)n[nH]c3c1)C(=O)N2`, the Potency was 1.32 µM (active).

Consider `Cn1cc(-c2cc(Oc3cc(F)c(NC(=O)C4(C(=O)Nc5ccccc5)CC4)cc3F)ccn2)cn1`, for which the Potency was 5.25 µM (active).

On to `CO[C@@]12[C@H](COC(N)=O)C3=C(C(=O)C(C)=C(N)C3=O)N1C[C@@H]1N[C@@H]12`, for which the Potency entry is “inactive”.

Take `Cc1ccc(NC(=O)[C@H]2CCCN(C(=O)c3c(C)cccc3F)[C@H]2c2ccc(NC3CCCC3)cc2)cc1C(F)(F)F`: the Potency was 9.34 µM (active).

On to `O=C(NO)c1cnc(NC2(c3ccccc3)CC2)nc1`, for which the Potency is 6.61 µM (active).

In the case of `Cc1nc2cccc(N)c2c(=O)n1C1CCC(=O)NC1=O` (stereo not given), the Potency result was “inactive”.

With `OC1CCC(Oc2cccc3cnc(Nc4ccc5nc[nH]c5c4)nc23)CC1` (stereo not given), the Potency is 0.934 µM (active).

For the compound `C[C@@H](O)[C@@H](C)Oc1nc(Nc2ccc(S(=N)(=O)C3CC3)cc2)ncc1C(F)(F)F` (stereo not given in full), the Potency is 16.6 µM (active).

As to `Clc1cccc(-c2ccc(-c3nnc(CCCc4ccc5cccnc5n4)o3)cc2)c1`, the Potency result is “inactive”.

For the compound `O=C(O)CCNc1cc(N2CCc3ccccc3CC2)nc(-c2cccnc2)n1`, the Potency entry is “inactive”.

Turning to `CN1CC(=O)N2[C@H](c3ccc4c(c3)OCO4)c3[nH]c4ccccc4c3C[C@@H]2C1=O`, the Potency entry is “inactive”.

Regarding `CNC1CCCN(c2c(F)cc3c(=O)c(C(=O)O)cn(C4CC4)c3c2OC)C1` (stereo not given), the Potency entry is “inactive”.

For the compound `Cc1ccc(Nc2ncc3c(n2)N(C)C(=O)N(c2cc(NC(=O)c4cccc(C(F)(F)F)c4)ccc2C)C3)cn1`, the Potency is 0.0118 µM (active).

Regarding `COc1ccc(OC)c(-c2nnc3ccc(-c4ccc(OC)c(O[C@@H]5CCOC5)c4)nn23)c1`, the Potency is 1.05 µM (active).

For the compound `C=CC(=O)Nc1ccc2ncnc(Nc3cccc(Br)c3)c2c1`, the Potency is 9.34 µM (active).

For `CN(C)CCOc1ccc(-c2nc(-c3ccc4c(c3)CC/C4=N\O)c(-c3ccncc3)[nH]2)cc1`, the Potency was 14.8 µM (active).

For the compound `COc1ccc(S(=O)(=O)NCc2ccc(C(=O)NCCc3ccc(Cl)cn3)cc2)cc1`, the Potency result was “inactive”.
